Screening data: PubChem, several laboratories
Sampled rows, rich in hits. Any-hit rate of the full collection: about 2.2%.
SKN-1 inh = C. elegans SKN-1 inhibition; C. elegans VP596 Pgst-4::GFP/RFP ratio, acrylamide-induced, 24 h; inhibition, % at 21.8 µM; 360,000 compounds, 0.49% hits; AID 624304;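 active = interference check ratio from 0.5 to 1.5 plus GFP to RFP signal ratio inhibition reaching or exceeding a fixed threshold, cut at about 30% in these data, passing the limit was not always enough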
SUMO Mot1 rescue = inhibitors of SUMOylation pathway: yeast Mot1-301 growth rescue. AID 2716. 320,000 compounds, 1% hits. growth rescue, % at 18.8 µM. S. cerevisiae Mot1-301 growth rescue, ATP luminescence, 38.5C; percent above DMSO median, 100 means doubled;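 active = every valid replicate shows activation above 250% relative to neutral control wells; inactive = the rest, any valid replicate at or below 250%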
Efflux pump mplx = inhibitors of Candida antifungal efflux pumps expressed in yeast; S. cerevisiae Candida pump triplex, Nile Red efflux; inhibition, % at 10 µM; 330,000 compounds, 0.44% hits;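 active = plate passing quality check with inhibition over a set limit, or well fluorescence over plate mean plus 4 SD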;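 note: Nile Red retained in pooled yeast measured as flow cytometry median fluorescence; higher means more Nile Red kept so more efflux inhibition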
sPLA2-III inh = Inhibits HGIII-sPLA2 liposome hydrolysis, primary screen | Q9NZ20 | QFRET BODIPY PC-A2 liposome hydrolysis, fluorescence | inhibition, % at 12.2 µM | 370,000 compounds, 0.56% hits | AID 743126;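 active = inhibition above mean plus 3 SD of compounds lying within the high and low control bounds, cut at about 19% in these data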
Target sequence (Q9NZ20 whole entry, looked up): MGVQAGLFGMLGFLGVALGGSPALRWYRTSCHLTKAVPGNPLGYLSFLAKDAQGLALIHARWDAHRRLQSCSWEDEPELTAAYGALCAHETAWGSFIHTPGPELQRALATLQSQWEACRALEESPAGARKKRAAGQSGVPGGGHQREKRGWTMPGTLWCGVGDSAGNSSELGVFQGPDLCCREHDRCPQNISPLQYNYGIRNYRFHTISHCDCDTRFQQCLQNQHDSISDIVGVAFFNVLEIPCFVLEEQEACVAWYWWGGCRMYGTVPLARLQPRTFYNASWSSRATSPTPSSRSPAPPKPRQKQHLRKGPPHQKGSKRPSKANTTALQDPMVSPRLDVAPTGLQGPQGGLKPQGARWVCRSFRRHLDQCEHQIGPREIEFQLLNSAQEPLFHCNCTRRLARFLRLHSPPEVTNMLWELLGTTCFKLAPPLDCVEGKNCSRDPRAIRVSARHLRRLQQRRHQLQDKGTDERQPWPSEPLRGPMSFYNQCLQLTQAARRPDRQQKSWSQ
sPLA2 confirm = human GIII-sPLA2 inhibition, confirmation; AID 743280; 2,000 compounds, 34% hits; inhibition, % at 12.2 µM; recombinant hGIII-sPLA2, BODIPY PC-A2 QFRET fluorescence; shares compounds with sPLA2-III inh;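 active = mean inhibition across triplicates above the hit cutoff set in the earlier primary screen, cut at about 19% in these data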
535nm interf = counter-screen for HGIII-sPLA2 inhibitors: 535nm fluorescence interference | BODIPY FL product fluorescence interference, QFRET | shares compounds with sPLA2-III inh | 2,000 compounds, 8.5% hits | AID 743282 | inhibition, % at 12.2 µM;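 active = average inhibition above the solvent-only control mean plus 3 SD, cut at about 6% in these data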
BODIPY interf DR = interferes with 535nm fluorescence in dose response counter-screen; shares compounds with sPLA2-III inh; BODIPY FL product fluorescence interference, cell-free; IC50, µM; 240 tested, under 10 active;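 active = IC50 at or below 10 µM; inactive = IC50 above 10 µM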
Of the large screens only hits and unclear results are named; the others gave an inactive call (follow-up assays come after a bar, where shown).

COc1ccc2[nH]c(N=Nc3ccccc3C)c(O)c2c1	sPLA2-III inh 25 | sPLA2 confirm inactive | 535nm interf inactive
C=CCNC(=S)NNC(=O)c1csc(C)c1C	sPLA2-III inh 24 | sPLA2 confirm 21 | 535nm interf inactive
Cc1ccc(CNC(=O)CSc2nc3[nH]ncc3c(=O)[nH]2)cc1	sPLA2-III inh 19 | sPLA2 confirm inactive | 535nm interf inactive
Cc1ccc(C(=O)COC(=O)c2cccc([N+](=O)[O-])c2)s1	none
CCCNC(=O)c1ccc2c(=O)c(O)c(-c3ccc(Cl)c([N+](=O)[O-])c3)[nH]c2c1	sPLA2-III inh 20 | sPLA2 confirm inactive | 535nm interf inactive
Cc1cc(C)c2c(c1)/C(=N/Nc1ccc(S(N)(=O)=O)cc1[N+](=O)[O-])CCC2	sPLA2-III inh 20 | sPLA2 confirm inactive | 535nm interf 7.5
CC1CC(O)(CC(O)(c2ccccc2)c2ccccc2)C(C)CN1C (configuration not stated)	sPLA2-III inh 19.3 | sPLA2 confirm inactive | 535nm interf inactive
COc1ccc(N2CCN(C(=S)NC(=O)c3cccs3)CC2)c([N+](=O)[O-])c1	sPLA2-III inh 26 | sPLA2 confirm 28 | 535nm interf inactive
Cc1cc(C)nc(SCc2cn3cc(Cl)ccc3n2)n1	sPLA2-III inh 21 | sPLA2 confirm inactive | 535nm interf inactive
COC(=O)c1c(C)noc1-c1ccc(Cl)cc1	none
O=C(N/N=C/c1c(O)ccc2ccccc12)c1ccc(Br)o1	sPLA2-III inh 19.4 | sPLA2 confirm inactive | 535nm interf inactive
CC(C)c1ccccc1NC(=S)NCC1(N(C)C)CCCCC1	sPLA2-III inh 20 | sPLA2 confirm 26 | 535nm interf inactive
COc1cccc(CNC(=O)[C@H]2CCCN2C(=O)[C@H]2CCCN2C(=O)c2ccc(Cl)cc2)c1	none (no result: SKN-1 inh, SUMO Mot1 rescue, Efflux pump mplx)
c1cc2c3c(cccc3c1)NC1(CCCC1)N2	sPLA2-III inh 24 (no result: SUMO Mot1 rescue, Efflux pump mplx) | sPLA2 confirm 20 | 535nm interf inactive
O=C(NNC(=S)Nc1ccc(Br)cc1)c1ccc(N2CCOCC2)c([N+](=O)[O-])c1	sPLA2-III inh 25 | sPLA2 confirm 30 | 535nm interf 11
O=C(Cc1cnn(-c2ccccc2)c1)c1ccc(O)c(O)c1O	sPLA2-III inh 24 | sPLA2 confirm inactive | 535nm interf inactive
Cc1ccc2c(c1)c1c(n2CC(O)CNC2CCCC2)CCCC1 (configuration not stated)	sPLA2-III inh 20 | sPLA2 confirm inactive | 535nm interf inactive
CCCCCC1CCC(c2n[nH]c(=S)n2C)CC1 (configuration not stated)	sPLA2-III inh 19.9 | sPLA2 confirm 25.5 | 535nm interf inactive
CCCCNC(=S)NNC(=O)c1csc(C)c1C	sPLA2-III inh 27 | sPLA2 confirm 29 | 535nm interf inactive | BODIPY interf DR inactive
Cc1ccc(-n2[nH]c(C)c(C=Nc3ccc(S(=O)(=O)N4CCOCC4)cc3)c2=O)c(C)c1	sPLA2-III inh 22 (no result: SKN-1 inh) | sPLA2 confirm inactive | 535nm interf inactive
O=C1CN(C(=O)COC(=O)c2cccs2)c2ccccc2N1	none (no result: SUMO Mot1 rescue)
COc1ccc(-n2c(SCC(=O)NNC(=S)Nc3ccc(C)cc3)nnc2-c2ccccc2)cc1	sPLA2-III inh 31 (no result: SKN-1 inh, SUMO Mot1 rescue, Efflux pump mplx) | sPLA2 confirm inactive | 535nm interf inactive
CC(c1ccccc1)C1CC(=O)N(c2ccc(C(=O)O)cc2)C1=O (configuration not stated)	none
CC(C)c1ccc(/C=C2\SC(=O)N(CC(=O)NC3CCS(=O)(=O)C3)C2=O)cc1 (configuration not stated)	none
COc1cccc(C2CC3(CC(C)(C)NC(=S)N3)Oc3cc(O)ccc32)c1 (configuration not stated)	none
CCn1c(-c2csc3ccccc23)n[nH]c1=S	sPLA2-III inh 24 | sPLA2 confirm 22 | 535nm interf inactive
CC(=O)c1cc(Cc2csc(C(C)=O)c2)cs1	none
CC(C)Cc1ccc(C(C)NC(=O)Cc2ccc(S(=O)(=O)N3CCOCC3)s2)cc1 (configuration not stated)	none
CC(C)c1ccc(N=C2N=C(N)c3ccccc32)cc1	none
CCOC(=O)CCC(=O)NCc1ccc2c(c1)cc(C)n2C	none
COc1cc(C(=O)NNc2nc3cc4c(cc3s2)OCO4)cc(OC)c1OC	sPLA2-III inh 19.2 | sPLA2 confirm inactive | 535nm interf inactive
COc1ccc(NC(=O)/C(C#N)=C/c2cc(C)n(-c3ccc(N4CCOCC4)c([N+](=O)[O-])c3)c2C)cc1	none
CC(C)CC(=O)NC(=S)NNC(=O)c1ccc(NC(=O)C2CCCCC2)cc1	sPLA2-III inh 20.9 | sPLA2 confirm 37.1 | 535nm interf inactive | BODIPY interf DR inactive
CC(=O)Nc1cccc2ncccc12	sPLA2-III inh 24 | sPLA2 confirm inactive | 535nm interf inactive
CC1(C)Cc2ccccc2-c2nnnn21	sPLA2-III inh 23.0 | sPLA2 confirm inactive | 535nm interf inactive
CC(=O)Nc1nc2ccccc2n1CCOc1ccccc1Cl	none (no result: SUMO Mot1 rescue)
CCS(=O)(=O)c1nc(S(=O)(=O)c2ccc(Cl)cc2)c(NCCN2CCOCC2)s1	none
CCCNC(=S)N1CCC(C(=O)c2ccc(OC)cc2)CC1	sPLA2-III inh 21.3 | sPLA2 confirm inactive | 535nm interf inactive
CCCNC(=O)c1cccc(Cn2nc(C)c(Br)c2C)c1	none
O=C(CNC(=O)Cc1cccc2ccccc12)NCc1ccc(F)cc1	none
C=CCn1c(CSc2ccc(C)cc2)n[nH]c1=S	sPLA2-III inh 22 | sPLA2 confirm 25 | 535nm interf inactive
CCOc1ccc(NC(=O)c2ccc3c(c2)S(=O)(=O)N=C2CCCCCN23)cc1	sPLA2-III inh 19 (no result: SUMO Mot1 rescue, Efflux pump mplx) | sPLA2 confirm inactive | 535nm interf inactive
O=C(N/N=C/c1coc2ccccc2c1=O)c1cc(Br)ccc1O	sPLA2-III inh 21.8 | sPLA2 confirm inactive | 535nm interf inactive
O=C(NC(=S)N1CCN(c2c(Cl)cccc2[N+](=O)[O-])CC1)c1cccs1	none
NC(=O)CCc1c[nH]c2ccccc12	none
O=C(CCN1CCN(c2ccccc2F)CC1)Nc1cccc(F)c1	none
Cc1cccc(NC(=O)COc2ccccc2C(=O)NC(C)c2ccccc2)c1 (configuration not stated)	none (no result: sPLA2-III inh)
CC(C)Cn1c(-c2csc3ccccc23)n[nH]c1=S	none
Cc1ccc(-n2c(=O)[nH]c3c(C(N)=O)nc(C(C)C)nc32)cc1	none
COc1ccc(OC)c(S(=O)(=O)NCC2CCN(C(=O)C(=O)c3cccs3)CC2)c1	none (no result: SKN-1 inh, SUMO Mot1 rescue, Efflux pump mplx)
O=C(NNC(=S)Nc1ccc(Cl)cc1Cl)c1ccc(N2CCOCC2)c([N+](=O)[O-])c1	sPLA2-III inh 24 | sPLA2 confirm 28 | 535nm interf 12
CCOC(=O)c1sc(NC(C)=O)nc1C	sPLA2-III inh 23 | sPLA2 confirm inactive | 535nm interf inactive
O=C(Nc1ccccc1)c1ccc(F)cc1F	none
